Sampled rows, rich in hits. Any-hit rate of the full collection: about 21%.
Shiga toxin inh: Shiga toxin inhibition; AID 2315; Vero cells, Shiga toxin protein synthesis inhibition reporter; inhibition, % at 38.7 µM; hit rate 9.2% among 290,000; in the data active = inhibition mostly above about 28%, no sharp cut-off; inactive = mostly below about 43%
Pf growth 96h: P. falciparum growth inhibition at 96 hour, primary screen for plastid delayed-death inhibitors | P. falciparum luciferase reporter growth, 96 h | Potency, µM (top dose mostly 28.7 µM), actives largely listed as inhibitors | hit rate 6.9% among 320,000
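Infected RBCs, 2% Hct / 0.05% parasitemia final; luciferase-reporter P. falciparum; cpd 96 h, 37 C, 5% CO2; luciferase detection reagent; luminescence.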
SARS PLP yeast: blocks SARS-CoV papain-like protease in a yeast assay; S. cerevisiae expressing SARS-CoV PLpro, growth rescue; Potency, µM (series often up to 32.9 µM), most hits filed as activators; hit rate 0.19% among 330,000; calls by dose curve; note: nearly all actives have a fitted effect of over 55% in size
CHX counter: affects cycloheximide protein synthesis inhibition readout, counter-screen; max response, %; cell reporter, cycloheximide protein synthesis inhibition counterscreen; hit rate 12% among 300,000; in the data active = max response mostly above about 13%, no sharp cut-off; inactive = mostly below about 14%; note: read at 38.3 µM for the half of the compounds with a filed dose
Pf growth 48h: inhibits P. falciparum growth in the first generation, 48 h. P. falciparum luciferase growth in erythrocytes, 48 h. Potency, µM (top dose mostly 28.7 µM), usual class: inhibitors. hit rate 5.9% among 310,000. AID 504832
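Luciferase-expressing P. falciparum in infected erythrocytes (2% hematocrit, 0.1% parasitemia final) in RPMI 1640/0.5% Albumax were exposed to compound for 48 hours at 37 C, 5% CO2; growth read as luminescence.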
NS1 inh: influenza NS1 inhibition. Potency, µM (top dose mostly 46.1 µM). hit rate 0.4% among 270,000. AID 2326; calls by dose curve; note: actives are rising curves; nearly all actives have a fitted effect of over 50% in size
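Read-out: OD600 growth recovery of NS1-expressing budding yeast. Cells grown overnight at 30C in -URA glucose medium, washed, resuspended and diluted 1:100 in 2% galactose assay medium, pH 6.0. Same strain lacking NS1 served as positive control.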
A number is an active result. Unless noted, calls come from the whole dose curve; as a rule, active = well fitted inhibition curve with a large enough effect; inconclusive = small, poorly fitted or top-dose-only effect, or another doubt; inactive = no such curve, though single readings can be large or run the other way.

What do the screens show for `COc1cccc(CNC(=O)c2ccc(NC(=O)C3=CSCCO3)cc2)c1`?
Shiga toxin inh: 116; Pf growth 96h: inactive; SARS PLP yeast: inactive; CHX counter: 22; Pf growth 48h: inactive; NS1 inh: inactive

Results for COC(=O)c1ccc(C)c(NC(=O)C(CCSC)NC(=O)c2cc(OC)c(OC)c(OC)c2)c1 (stereo not given) ?
Shiga toxin inh: inactive; Pf growth 96h: inactive; SARS PLP yeast: inactive; CHX counter: inactive; Pf growth 48h: inactive; NS1 inh: inactive

How did O=C(Nc1nc(-c2cccs2)cs1)c1ccc(Cl)cc1 do in these assays?
Shiga toxin inh: inactive; SARS PLP yeast: inactive; CHX counter: inactive; Pf growth 48h: inactive; NS1 inh: inactive

What do the screens show for `CC1=CC(C)=Nc2ccccc2N1`?
Shiga toxin inh: 62.2; Pf growth 96h: inactive; SARS PLP yeast: inactive; CHX counter: 45.5; NS1 inh: inactive

Results for COc1ccccc1NS(=O)(=O)c1cccc(NC(=O)c2ccc3ccccc3n2)c1 ?
Shiga toxin inh: inactive; Pf growth 96h: inconclusive; SARS PLP yeast: inactive; CHX counter: 17; Pf growth 48h: inactive; NS1 inh: inactive

Results for CCN(CC)S(=O)(=O)c1ccc2c(c1)N(CC(=O)NCCN1CCOCC1)C(=O)CO2 ?
Shiga toxin inh: inactive; Pf growth 96h: inactive; SARS PLP yeast: inactive; CHX counter: inactive; Pf growth 48h: inactive; NS1 inh: inactive

Results for O=C(/C=C(\O)c1ccccc1)C(=O)NNC(=O)c1ccccc1[N+](=O)[O-] ?
Shiga toxin inh: 71; Pf growth 96h: inactive; SARS PLP yeast: inactive; CHX counter: 17; Pf growth 48h: inactive; NS1 inh: inactive

How did O=C(O)c1ccc(N=Nc2c(-c3ccccc3)[nH]oc2=O)cc1 do in these assays?
Shiga toxin inh: inactive; Pf growth 96h: inactive; SARS PLP yeast: inactive; CHX counter: inactive; NS1 inh: inactive

Results for Cc1ccc(NC(=O)CN2CCc3ccccc3C2)cc1F ?
Shiga toxin inh: inactive; Pf growth 96h: inactive; SARS PLP yeast: inactive; CHX counter: inactive; Pf growth 48h: inactive; NS1 inh: inactive

How did C=CCOC(=O)C(=O)/C=C/c1ccc2c(c1)Cc1ccccc1-2 do in these assays?
Shiga toxin inh: inactive; Pf growth 96h: inactive; SARS PLP yeast: inactive; CHX counter: 14.1; Pf growth 48h: inactive; NS1 inh: inactive

Results for NC(=S)N/N=C/c1ccccc1OC(=O)c1cc2ccccc2oc1=O ?
Shiga toxin inh: inactive; Pf growth 96h: 0.59µM; SARS PLP yeast: inactive; CHX counter: inactive; Pf growth 48h: 0.33µM; NS1 inh: inactive

How did CCOCCn1c(=NC(=O)c2ccc(S(=O)(=O)N3CCOCC3)cc2)sc2cc(S(N)(=O)=O)ccc21 do in these assays?
Shiga toxin inh: inactive; Pf growth 96h: 6.6µM; SARS PLP yeast: inactive; CHX counter: inactive; Pf growth 48h: 15µM; NS1 inh: inactive

How did CCN(CC)c1ccc(NC(=O)c2cnccn2)cc1S(=O)(=O)Nc1ccc(OC)cc1 do in these assays?
Shiga toxin inh: inactive; Pf growth 96h: inconclusive; SARS PLP yeast: inactive; CHX counter: inactive; Pf growth 48h: inconclusive; NS1 inh: inactive

What do the screens show for `Cc1ccccc1C(=O)NCCCc1ccccc1`?
Shiga toxin inh: 139.8; Pf growth 96h: inconclusive; SARS PLP yeast: inactive; CHX counter: 39.1; Pf growth 48h: inactive; NS1 inh: inactive

What do the screens show for `CC(=O)Nc1cccc2c1C(=O)N(c1ccccc1OC(C)=O)C2=O`?
Shiga toxin inh: inactive; Pf growth 96h: inactive; SARS PLP yeast: inactive; CHX counter: inactive; Pf growth 48h: inactive; NS1 inh: inactive

What do the screens show for `CC(Oc1ccc(F)cc1)C(=O)Nc1cc(C(F)(F)F)ccc1-n1cncn1` (stereo not given)?
Pf growth 96h: 0.415µM; SARS PLP yeast: inactive; Pf growth 48h: 0.586µM

What do the screens show for `CCCOC(=O)NCCCN(C)C`?
Shiga toxin inh: inactive; CHX counter: inactive

What do the screens show for `COc1ccc(C(=O)N2CCCC(CNC(=O)c3ccc(F)cc3)C2)cc1OC` (stereo not given)?
Shiga toxin inh: inactive; Pf growth 96h: inconclusive; SARS PLP yeast: inactive; CHX counter: 24.6; Pf growth 48h: inactive; NS1 inh: inactive

What do the screens show for `CCOc1ccc(CCNC(=O)c2cccc(S(=O)(=O)N3CCN(C(C)=O)CC3)c2)cc1OCC`?
Pf growth 96h: inactive; SARS PLP yeast: inactive; Pf growth 48h: inconclusive

How did COc1ccccc1CCC(=O)NNC(=O)c1cccs1 do in these assays?
SARS PLP yeast: inactive

What do the screens show for `CCCCNc1nc2cccnc2s1`?
Shiga toxin inh: 61.7; Pf growth 96h: inactive; SARS PLP yeast: inactive; CHX counter: 22.3; Pf growth 48h: inactive; NS1 inh: inactive

What do the screens show for `CC(/C=N/NC(=O)c1sc(N)nc1C)=C\c1ccccc1`?
Shiga toxin inh: 56; Pf growth 96h: inconclusive; SARS PLP yeast: inactive; CHX counter: 44; Pf growth 48h: inactive

How did O=C(NNC(=O)c1ccncc1)Nc1ccccc1 do in these assays?
Shiga toxin inh: inactive; Pf growth 96h: inactive; SARS PLP yeast: inactive; CHX counter: inactive; Pf growth 48h: inactive; NS1 inh: inactive

Results for c1cncc(CNc2ncnc3sc4c(c23)CCC4)c1 ?
Shiga toxin inh: inactive; Pf growth 96h: inactive; SARS PLP yeast: inactive; CHX counter: inactive; Pf growth 48h: inactive

What do the screens show for `COc1cc(OC)c(OC)cc1CNC(=O)c1cccc(S(=O)(=O)N2CCc3ccccc3C2)c1`?
Pf growth 96h: inconclusive; SARS PLP yeast: inactive; Pf growth 48h: inconclusive

What do the screens show for `O=c1[nH]c(SCc2ccc([N+](=O)[O-])cc2)nc2[nH]ncc12`?
Shiga toxin inh: inactive; Pf growth 96h: 7.4µM; SARS PLP yeast: inactive; CHX counter: inactive; Pf growth 48h: inconclusive; NS1 inh: inactive

How did COc1cc(C(O)C(=O)O)ccc1O (stereo not given) do in these assays?
Pf growth 96h: inactive; Pf growth 48h: inactive; NS1 inh: inactive

What do the screens show for `COc1ccc(/C=N/NC(=O)c2ccn[nH]2)cc1COc1ccc([N+](=O)[O-])c(C)c1`?
Shiga toxin inh: 55.1; Pf growth 96h: inconclusive; SARS PLP yeast: inactive; CHX counter: 34.7; Pf growth 48h: inconclusive; NS1 inh: inactive

How did Cc1noc(C)c1CSCC(=O)N(C)CC(=O)Nc1ccccc1Cl do in these assays?
Shiga toxin inh: inactive; Pf growth 96h: inconclusive; SARS PLP yeast: inactive; CHX counter: inactive; Pf growth 48h: inactive; NS1 inh: inactive

How did COC(=O)C1=CN(c2ccc(Cl)cc2)C=C(C(=O)OC)C1c1ccc([N+](=O)[O-])cc1 do in these assays?
Shiga toxin inh: inactive; Pf growth 96h: 5.22µM; SARS PLP yeast: inactive; CHX counter: inactive; Pf growth 48h: 13.1µM; NS1 inh: inactive

How did O=C(Nc1nc(-c2ccncc2)cs1)C1c2ccccc2Oc2ccccc21 do in these assays?
Shiga toxin inh: inactive; Pf growth 96h: inconclusive; SARS PLP yeast: inactive; CHX counter: inactive; Pf growth 48h: inconclusive; NS1 inh: inactive

Results for COc1ccc(CCn2c(=O)[nH]c3cc(C(=O)NCCc4ccccc4)ccc3c2=O)cc1OC ?
Shiga toxin inh: 25; Pf growth 96h: inactive; SARS PLP yeast: inactive; CHX counter: 25; Pf growth 48h: inactive; NS1 inh: inactive

How did CN(C(=O)c1cc([N+](=O)[O-])ccc1NCc1cccnc1)c1ccccc1 do in these assays?
Shiga toxin inh: inactive; Pf growth 96h: inconclusive; SARS PLP yeast: inactive; CHX counter: inactive; Pf growth 48h: inactive; NS1 inh: inactive
